Source: PubChem BioAssay (Tox21)
Several values for one entry are separate records, joined by “and”; a condition that tells them apart may be missing. Identical values can stand only once. Records with an inconclusive call do not appear. The source holds several records for some structures; these can differ, active in one and inactive in another. Activity calls are given as the source filed them. Unless noted, the call rests on the fitted dose curve.

Experiments:
[1] = Nuclear factor erythroid 2-related factor 2/antioxidant responsive element (Nrf2/ARE) small molecule agonists: qHTS cell viability counter screen in human keratinocytes (AID 1919968; active means well fitted curve in the direction sought with a large enough effect in the repeat runs; an effect the other way counts as inactive or inconclusive; further: nearly all actives have a fitted effect of over 55% in size; further: potency means the concentration at half of the fitted maximal effect)
Summary of the method: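 After a 5 h attachment period, ARE-reporter keratinocytes were dosed with compounds in DMSO and then cultured 23 h at 37 C. Cell viability came from CellTiter-Fluor signal read after a further 1 h.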

[2] = Nuclear factor erythroid 2-related factor 2/antioxidant responsive element (Nrf2/ARE) small molecule agonists: luciferase reporter gene qHTS assay in human keratinocytes (AID 1919969); further: nearly all actives have a fitted effect of over 35% in size; further: potency means the concentration at half of the fitted maximal effect
[3] = target: Gonadotropin-releasing hormone receptor (Homo sapiens) (UniProt P30968); assay: Human gonadotropin-releasing hormone receptor (GnRHR) small molecule agonists, calcium flux assay in GnRHR-HEK293 cells (AID 1920063); further: nearly all actives have a fitted effect of over 35% in size
Sequence of Gonadotropin-releasing hormone receptor (Homo sapiens) (P30968 whole entry, looked up): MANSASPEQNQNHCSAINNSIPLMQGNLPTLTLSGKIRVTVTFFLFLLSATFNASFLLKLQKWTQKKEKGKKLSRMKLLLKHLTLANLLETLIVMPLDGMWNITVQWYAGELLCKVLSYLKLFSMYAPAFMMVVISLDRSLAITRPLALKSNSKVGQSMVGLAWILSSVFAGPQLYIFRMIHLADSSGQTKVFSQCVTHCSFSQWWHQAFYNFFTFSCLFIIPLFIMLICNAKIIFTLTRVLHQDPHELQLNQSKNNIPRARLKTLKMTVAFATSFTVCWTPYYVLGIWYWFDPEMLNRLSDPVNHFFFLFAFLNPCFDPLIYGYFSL
Summary of the method: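 We seeded human GnRHR-expressing HEK293 cells for 18 hours, loaded them with calcium dye for an hour at 37 C, added test compounds, and recorded fluorescence intensity kinetically for three minutes.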

[4] = target: KiSS-1 receptor (Homo sapiens) (UniProt Q969F8); assay: Human kisspeptin (KISS1R) small molecule agonists, calcium flux assay in KISS1R-HEK293 cells (AID 1920064; active means well fitted curve in the direction sought with a large enough effect in the repeat runs; an effect the other way counts as inactive or inconclusive)
Sequence of KiSS-1 receptor (Homo sapiens) (Q969F8 whole entry, looked up): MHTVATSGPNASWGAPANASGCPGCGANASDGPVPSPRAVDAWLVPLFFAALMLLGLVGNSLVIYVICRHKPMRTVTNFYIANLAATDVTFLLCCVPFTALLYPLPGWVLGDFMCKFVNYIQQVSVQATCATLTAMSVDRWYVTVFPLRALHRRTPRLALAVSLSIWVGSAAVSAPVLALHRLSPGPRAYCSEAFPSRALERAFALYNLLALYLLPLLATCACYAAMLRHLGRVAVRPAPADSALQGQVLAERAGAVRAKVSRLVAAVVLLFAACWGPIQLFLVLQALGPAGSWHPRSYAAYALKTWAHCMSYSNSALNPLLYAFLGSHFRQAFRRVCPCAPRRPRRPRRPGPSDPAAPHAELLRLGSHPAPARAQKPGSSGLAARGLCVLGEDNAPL
Summary of the method: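 Kinetic calcium assay, 1 s sampling over 3 min at Ex/Em 480/540, in HEK293 cells engineered with human KISS1R; compounds delivered in DMSO after 1 h dye loading.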

[5] = G protein-coupled receptor (GPCR) small molecule agonists, calcium flux assay: HEK293 wild type cell line counter screen (AID 1920065)
Summary of the method: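 Calcium-sensitive dye, loaded 1 h at 37 C into cells cultured 18 h, reports compound-evoked calcium release as fluorescence (Ex/Em 480/540), measured over 3 min. Agonist mode; 15-point titrations, triplicate.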

[6] = p53 small molecule agonists, cell-based qHTS assay with human liver microsomes (AID 1963577);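 further: p53 response element beta-lactamase reporter cells with liver microsomes plus NADPH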
Summary of the method: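 Compounds act here after metabolic activation: human liver microsomes and NADPH, both at 0.5 mg/mL final, were co-added to p53RE-bla cells. Incubation ran 16 h at 37 C, followed by LiveBLAzer detection.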

[7] = p53 small molecule agonists, cell-based qHTS assay with rat liver microsomes (AID 1963578)
Summary of the method: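 Read-out is beta-lactamase reporter fluorescence (LiveBLAzer, 2 h, room temperature, dark) in p53RE-bla cells treated 16 h at 37 C with compound, rat liver microsomes and NADPH, both 0.5 mg/mL final.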

[8] = p53 small molecule agonists, cell-based qHTS assay with rat liver microsomes: qHTS cell viability counter screen (AID 1963580); further: nearly all actives have a fitted effect of over 45% in size
Summary of the method: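 p53RE-bla HCT-116 cells were exposed 16 h at 37 C to compounds with rat liver microsomes (0.5 mg/mL) and NADPH (0.5 mg/mL). Viability was measured in the same wells as ATP content by CellTiter-Glo luminescence.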

[9] = p53 small molecule agonists, cell-based qHTS assay: qHTS cell viability counter screen (AID 1963581); further: nearly all actives have a fitted effect of over 45% in size
Summary of the method: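 Following 5 h attachment, HCT-116 p53RE-bla cells took up compound for 16 h at 37 C; the reporter was read with B/G FRET substrate (2 h RT), and viability then via CellTiter-Glo ATP luminescence.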

[10] = p53 small molecule agonists, cell-based qHTS assay (AID 1963582; active means well fitted activation curve with a large enough effect in the signal ratio in the repeat runs, not every such curve was filed as active; the % refers to the signal ratio)
Summary of the method: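 In this cell-based concentration-response screen, a p53 response element drives beta-lactamase; cells received DMSO-borne compounds after 5 h culture and were incubated a further 16 h before FRET substrate development.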

[11] = target: 5-hydroxytryptamine receptor 2A (Homo sapiens) (UniProt P28223); assay: 5-hydroxytryptamine receptor 2A (HTR2A) small molecule antagonists, cell-based qHTS assay (AID 1963586); further: nearly all actives have a fitted effect of over 45% in size; further: potency means the concentration at half of the fitted maximal effect
Sequence of 5-hydroxytryptamine receptor 2A (Homo sapiens) (P28223 whole entry, looked up): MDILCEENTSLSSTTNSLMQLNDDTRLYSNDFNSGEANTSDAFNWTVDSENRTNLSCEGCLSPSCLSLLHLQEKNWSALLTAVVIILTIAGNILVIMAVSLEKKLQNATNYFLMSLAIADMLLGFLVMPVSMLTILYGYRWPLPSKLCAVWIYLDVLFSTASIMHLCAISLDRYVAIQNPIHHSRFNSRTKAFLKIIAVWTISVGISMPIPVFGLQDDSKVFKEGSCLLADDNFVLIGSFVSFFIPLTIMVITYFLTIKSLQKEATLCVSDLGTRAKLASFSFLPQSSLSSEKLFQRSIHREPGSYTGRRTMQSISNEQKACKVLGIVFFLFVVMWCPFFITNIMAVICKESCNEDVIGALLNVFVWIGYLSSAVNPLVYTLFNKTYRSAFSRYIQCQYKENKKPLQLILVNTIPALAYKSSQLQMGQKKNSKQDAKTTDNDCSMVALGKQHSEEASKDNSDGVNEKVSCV
Summary of the method: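 Antagonist-mode intracellular calcium assay: DOI (4 nM) added after 5 min compound pre-incubation at room temperature to dye-loaded HTR2A-CHO cells. Fluorescence followed for 3 min, sampled every second.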

[12] = target: 5-hydroxytryptamine receptor 2A (Homo sapiens) (UniProt P28223); assay: 5-hydroxytryptamine receptor 2A (HTR2A) small molecule agonists, cell-based qHTS assay (AID 1963587); further: nearly all actives have a fitted effect of over 30% in size
Summary of the method: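 CHO cells stably expressing human HTR2A, plated 18 h, loaded with calcium dye 1 h at 37 C. Agonist mode: compounds added and intracellular calcium fluorescence recorded kinetically for 2 min at 1 sec intervals.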

[13] = target: Muscarinic acetylcholine receptor M1 (Homo sapiens) (UniProt P11229); assay: Cholinergic receptor muscarinic 1 (CHRM1) small molecule antagonists, cell-based qHTS assay (AID 1963588); further: nearly all actives have a fitted effect of over 40% in size; further: potency means the concentration at half of the fitted maximal effect
Sequence of Muscarinic acetylcholine receptor M1 (Homo sapiens) (P11229 whole entry, looked up): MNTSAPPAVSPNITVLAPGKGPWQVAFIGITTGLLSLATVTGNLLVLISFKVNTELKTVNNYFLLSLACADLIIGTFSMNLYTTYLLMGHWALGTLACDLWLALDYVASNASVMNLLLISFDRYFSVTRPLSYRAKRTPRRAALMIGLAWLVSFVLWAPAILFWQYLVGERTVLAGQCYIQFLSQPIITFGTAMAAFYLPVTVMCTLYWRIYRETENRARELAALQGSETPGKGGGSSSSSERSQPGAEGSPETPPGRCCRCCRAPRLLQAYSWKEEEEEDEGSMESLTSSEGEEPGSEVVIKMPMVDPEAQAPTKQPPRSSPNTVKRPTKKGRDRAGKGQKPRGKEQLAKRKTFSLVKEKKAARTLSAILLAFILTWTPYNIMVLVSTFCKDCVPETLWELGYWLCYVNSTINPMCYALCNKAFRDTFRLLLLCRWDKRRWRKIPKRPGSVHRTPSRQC
Summary of the method: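 CHRM1-CHO calcium-flux assay, antagonist mode. Cells were seeded 18 h, dye-loaded 1 h at 37 C and given compound for 5 min at RT, then acetylcholine was added at 50nM. FDSS fluorescence was read 3 min; 15 concentrations, three runs.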

[14] = target: Muscarinic acetylcholine receptor M1 (Homo sapiens) (UniProt P11229); assay: Cholinergic receptor muscarinic 1 (CHRM1) small molecule agonists, cell-based qHTS assay (AID 1963589); further: nearly all actives have a fitted effect of over 35% in size
Summary of the method: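 Measures agonist-induced intracellular calcium rise. Stable human CHRM1 CHO line, 1 h dye load at 37 C, compounds from DMSO, kinetic fluorescence read.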

[15] = cAMP Responsive Elements (CRE) small molecule agonists, cell-based qHTS assay (AID 1963590)
Summary of the method: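 A CRE-responsive beta-lactamase reporter in HEK 293T cells was used. Treatment ran 3 h at 37 C; detection used LiveBLAzer B/G FRET substrate for 2 h at room temperature.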

[16] = cAMP Responsive Elements (CRE) small molecule antagonists, cell-based qHTS assay (AID 1963591; active means well fitted inhibition curve with a large enough effect in the signal ratio in the repeat runs, not every such curve was filed as active; the % refers to the signal ratio)
Summary of the method: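 HEK293T cells carrying a CRE-driven beta-lactamase reporter receive compound and NKH477 (0.25 uM final) for 3 h. Fluorescence from LiveBLAzer B/G FRET substrate is read after 2 h at room temperature.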

[17] = target: Beta-2 adrenergic receptor (Homo sapiens) (UniProt P07550); assay: Adrenergic beta2 receptor (ADRB2) small molecule antagonists, cell-based qHTS assay (AID 1963592); further: series mostly up to about 92 µM; nearly all actives have a fitted effect of over 50% in size
Sequence of Beta-2 adrenergic receptor (Homo sapiens) (P07550 whole entry, looked up): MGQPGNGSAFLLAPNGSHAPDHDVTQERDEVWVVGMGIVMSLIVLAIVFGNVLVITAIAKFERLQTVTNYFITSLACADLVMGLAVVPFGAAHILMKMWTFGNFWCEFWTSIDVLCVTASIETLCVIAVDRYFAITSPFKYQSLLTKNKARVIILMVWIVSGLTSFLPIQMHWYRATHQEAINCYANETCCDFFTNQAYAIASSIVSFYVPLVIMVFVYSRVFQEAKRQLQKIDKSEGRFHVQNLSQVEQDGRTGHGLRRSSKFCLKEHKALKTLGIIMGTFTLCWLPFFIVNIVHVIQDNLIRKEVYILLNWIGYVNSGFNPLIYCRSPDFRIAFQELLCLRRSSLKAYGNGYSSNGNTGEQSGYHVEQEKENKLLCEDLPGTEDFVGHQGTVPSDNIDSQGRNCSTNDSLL
Summary of the method: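 Cells (CHO, stable ADRB2 overexpression) incubated 18-20hr at 37C; compounds added from DMSO; agonist mix (1nM isoproterenol, 100uM IBMX, 25uM Ro-20-1724) added; 0.5hr RT; d2-cAMP and anti-cAMP-cryptate added; 1hr RT; 665/615 nm read.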

[18] = target: Beta-2 adrenergic receptor (Homo sapiens) (UniProt P07550); assay: Adrenergic beta2 receptor (ADRB2) small molecule agonists, cell-based qHTS assay (AID 1963593);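 further: CHO cells stably overexpressing human ADRB2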
Summary of the method: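 CHO cells stably over-expressing ADRB2 were plated overnight at 37C, then dosed with compounds plus a stimulation mix containing 100uM IBMX and 25uM Ro-20-1724 for 0.5hr at room temperature. cAMP was measured by HTRF competition, 1hr.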

[19] = target: D(2) dopamine receptor (Homo sapiens) (UniProt P14416); assay: Dopamine D2 receptor (DRD2) small molecule agonists, cell-based qHTS assay (AID 1963594); further: nearly all actives have a fitted effect of over 35% in size
Sequence of D(2) dopamine receptor (Homo sapiens) (P14416 whole entry, looked up): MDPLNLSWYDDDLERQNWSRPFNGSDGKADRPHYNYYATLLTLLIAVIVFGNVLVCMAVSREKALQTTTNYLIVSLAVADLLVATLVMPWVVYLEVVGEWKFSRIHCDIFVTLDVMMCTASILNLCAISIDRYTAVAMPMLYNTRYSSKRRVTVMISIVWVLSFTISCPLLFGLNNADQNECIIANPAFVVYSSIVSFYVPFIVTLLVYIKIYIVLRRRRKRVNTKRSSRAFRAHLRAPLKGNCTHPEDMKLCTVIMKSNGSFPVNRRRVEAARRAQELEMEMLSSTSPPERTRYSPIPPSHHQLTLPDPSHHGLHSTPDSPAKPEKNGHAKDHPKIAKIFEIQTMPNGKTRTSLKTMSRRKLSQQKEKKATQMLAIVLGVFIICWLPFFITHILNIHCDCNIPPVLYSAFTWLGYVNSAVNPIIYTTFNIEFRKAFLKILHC
Summary of the method: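 HEK293 cells stably expressing human DRD2, pre-treated with PDE inhibitor Ro20-1724 (0.1 mM final) and compound 10 min at room temperature, then stimulated with NKH477 (200nM […]) for 30 min. cAMP read by HTRF (665/620 nm).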

[20] = target: D(2) dopamine receptor (Homo sapiens) (UniProt P14416); assay: Dopamine D2 receptor (DRD2) small molecule antagonists, cell-based qHTS assay (AID 1963595; active means well fitted inhibition curve with a large enough effect in the signal ratio in the repeat runs, with a control signal flat; the % refers to the signal ratio)
Summary of the method: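 Readout: HTRF cAMP, cAMP-d2 competing with cellular cAMP for anti-cAMP cryptate, read after 1 h. Cells: DRD2-HEK293. Conditions: 0.1 mM Ro20-1724, 12 nM quinpirole, 200 nM NKH477, 30 min RT.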

Measured: Potency

CCCC(C)C(O)CC (centres undefined)
inactive: all assays above

Cc1cn([C@H]2C[C@H](F)[C@@H](CO)O2)c(=O)[nH]c1=O
not listed: [16] | [18]
inactive: all other assays above

CN(C)CCCNCCCN
not listed: [18]
inactive: all other assays above

CCCCC(CC)C(=O)OCCOCCOCCOC(=O)C(CC)CCCC (centres undefined)
active: [2] 68.6 µM
inactive: all other assays above

COc1ccc2cc3[n+](cc2c1OC)CCc1cc2c(cc1-3)OCO2
active: [1] 4.22 µM
inactive: [2] | [3] | [4] | [5] | [6] | [7] | [8] | [9]

COS(=O)(=O)O
not listed: [12] | [14] | [18]
inactive: all other assays above

CC(=O)[O][Al][O]C(C)=O
not listed: [17]
inactive: all other assays above

Cc1c(O)cccc1C(=O)N[C@@H](CSc1ccccc1)[C@H](O)CN1C[C@H]2CCCC[C@H]2C[C@H]1C(=O)NC(C)(C)C
inactive: [2] | [3] | [4] | [5] | [6] | [7] | [19] | [20]
active: [1] 11.9 µM

O=C1CC[C@H](C(=O)N2CCCCC2)N1
not listed: [18]
inactive: all other assays above

CCCc1c2oc(C(=O)O)cc(=O)c2cc2c(=O)cc(C(=O)O)n(CC)c12
not listed: [13] | [19]
inactive: all other assays above

CC(=O)/C=C/C1C(C)=CCC(C)C1(C)C (centres undefined)
inactive: all assays above

OCC1(CO)COCOC1
inactive: all assays above

CC(C)Nc1ccccc1
not listed: [18]
inactive: all other assays above

C1CCCNCCC1
not listed: [18]
inactive: all other assays above

CC(C)CCCCCOC(=O)CS
active: [11] 1.88 µM
not listed: [13] | [15] | [19]
inactive: all other assays above

O=C(O)c1ccccc1OP(=O)(O)O
not listed: [18]
inactive: all other assays above

CC(C)(C)c1nnc(NS(=O)(=O)c2ccc(N)cc2)s1
active: [11] 7.29 µM
inactive: all other assays above

O=C1OC(=O)c2c(Cl)c(Cl)c(Cl)c(Cl)c21
inactive: all assays above

CC(=O)OC/C=C/c1ccccc1
not listed: [8] | [9] | [10] | [12]
inactive: all other assays above

CC(C)=CCCC(C)CCOC(=O)C(C)C (centres undefined)
inactive: all assays above

O=C1c2cccc(O)c2C(=O)c2c(O)cccc21
inactive and 3.35 µM (active): [1]
active: [2] 27.6 µM
not listed: [16] | [17]
inactive: all other assays above

NS(=O)(=O)c1cc2c(cc1Cl)NC(CC1CCCC1)NS2(=O)=O (centres undefined)
not listed: [12] | [15] | [20]
inactive: all other assays above

O=C(O)c1ccccc1-n1cc(C(=O)O)c(=O)c2cc(Nc3c(F)cc(F)cc3Cl)c(Cl)cc21
not listed: [19] | [20]
inactive: all other assays above

C#CC(O)CCC (centres undefined)
not listed: [14] | [15] | [17] | [20]
inactive: all other assays above

NC(=O)c1ccc([N+](=O)[O-])cc1
not listed: [18]
inactive: all other assays above

CCOCOCC
not listed: [19]
inactive: all other assays above

COC(=O)Nc1ccc(Cl)c(Cl)c1
not listed: [15] | [16]
inactive: all other assays above

O=Cc1ccc(Cl)cc1
not listed: [18] | [20]
inactive: all other assays above

OCCC(F)(F)C(F)(F)C(F)(F)C(F)(F)C(F)(F)C(F)(F)F
not listed: [12]
inactive: all other assays above

CCCCCC=O
inactive and 11.9 nM (active): [13]
not listed: [20]
inactive: all other assays above
